# Data published in the supplement of paper PMC4466140.
# Columns and labels:
# Assay in all cases: SPOT peptide array binding signal intensity (averaged, normalized) (arbitrary units (background-subtracted, floor 0; scale differs between SH3 domains)); higher = stronger binding of the SH3 domain to the peptide
# [1] = biological target: ScBbc1
# In short: (§1)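 Binding signal refers to normalized, background-subtracted spot intensity averaged over replicates, expressed in arbitrary units that differ between domains. GST-fused SH3 domains from four yeast species were incubated at 10 μg/ml overnight at 4°C on cellulose membranes of synthetic 15-mer peptides with cysteines replaced by serines. Bound protein was detected with anti-GST antibody, an HRP anti-mouse secondary and luminol, and quantified with Genespotter.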
# [2] = biological target: ScBem1-D1
# In short: as §1
# [3] = biological target: ScBzz1-D1
# In short: as §1
# [4] = biological target: ScBzz1-D2
# In short: as §1
# [5] = biological target: ScCyk3
# In short: as §1
# [6] = biological target: ScFus1
# In short: as §1
# [7] = biological target: ScHof1
# In short: as §1
# [8] = biological target: ScHse1
# In short: as §1
# [9] = biological target: ScLsb1
# In short: as §1
# [10] = biological target: ScLsb2
# In short: as §1
# [11] = biological target: ScLsb3
# In short: as §1
# [12] = biological target: ScLsb4
# In short: as §1
# [13] = biological target: ScMyo3
# In short: as §1
# [14] = biological target: ScMyo5
# In short: as §1
# [15] = biological target: ScNbp2
# In short: as §1
# [16] = biological target: ScPex13
# In short: as §1
# [17] = biological target: ScRvs167
# In short: as §1
# [18] = biological target: ScSho1
# In short: as §1
# [19] = biological target: ScSla1-D1-D2
# In short: as §1
# [20] = biological target: ScSla1-D3
# In short: as §1
# [21] = biological target: SpAbp1-D1
# In short: as §1
# [22] = biological target: SpBbc1
# In short: as §1
# [23] = biological target: SpBzz1-D1
# In short: as §1
# [24] = biological target: SpBzz1-D2
# In short: as §1
# [25] = biological target: SpCyk3
# In short: as §1
# [26] = biological target: SpHof1
# In short: as §1
# [27] = biological target: SpHof1-2
# In short: as §1
# [28] = biological target: SpHof1-3
# In short: as §1
# [29] = biological target: SpHse1
# In short: as §1
# [30] = biological target: SpLsb1
# In short: as §1
# [31] = biological target: SpLsb4
# In short: as §1
# [32] = biological target: SpMyo1
# In short: as §1
# [33] = biological target: SpNbp2
# In short: as §1
# [34] = biological target: SpPex13
# In short: as §1
# [35] = biological target: SpRvs167
# In short: as §1
# [36] = biological target: SpSla1-D1-D2
# In short: as §1
# [37] = biological target: SpSla1-D3
# In short: as §1
binder,measurement,setting,value
SSSSTPPTLPPRRIE,SPOT peptide array binding signal intensity,[1],61.5
same,SPOT peptide array binding signal intensity,[2],8
same,SPOT peptide array binding signal intensity,[3],3
same,SPOT peptide array binding signal intensity,[4],2
same,SPOT peptide array binding signal intensity,[5],2
same,SPOT peptide array binding signal intensity,[6],≤ 0
same,SPOT peptide array binding signal intensity,[7],122
same,SPOT peptide array binding signal intensity,[8],≤ 0
same,SPOT peptide array binding signal intensity,[9],2090
same,SPOT peptide array binding signal intensity,[10],1570
same,SPOT peptide array binding signal intensity,[11],11000
same,SPOT peptide array binding signal intensity,[12],4800
same,SPOT peptide array binding signal intensity,[13],111
same,SPOT peptide array binding signal intensity,[14],17.5
same,SPOT peptide array binding signal intensity,[15],≤ 0
same,SPOT peptide array binding signal intensity,[16],2100
same,SPOT peptide array binding signal intensity,[17],3870
same,SPOT peptide array binding signal intensity,[18],56.5
same,SPOT peptide array binding signal intensity,[19],6
same,SPOT peptide array binding signal intensity,[20],1.75
same,SPOT peptide array binding signal intensity,[21],≤ 0
same,SPOT peptide array binding signal intensity,[22],0.5
same,SPOT peptide array binding signal intensity,[23],219
same,SPOT peptide array binding signal intensity,[24],≤ 0
same,SPOT peptide array binding signal intensity,[25],4
same,SPOT peptide array binding signal intensity,[26],4.5
same,SPOT peptide array binding signal intensity,[27],12.2
same,SPOT peptide array binding signal intensity,[28],10
same,SPOT peptide array binding signal intensity,[29],16
same,SPOT peptide array binding signal intensity,[30],3060
same,SPOT peptide array binding signal intensity,[31],6340
same,SPOT peptide array binding signal intensity,[32],594
same,SPOT peptide array binding signal intensity,[33],≤ 0
same,SPOT peptide array binding signal intensity,[34],4
same,SPOT peptide array binding signal intensity,[35],3420
same,SPOT peptide array binding signal intensity,[36],≤ 0
same,SPOT peptide array binding signal intensity,[37],≤ 0
